Test results published in PubChem BioAssay (NCI).
The panel holds about 83,000 compounds, 20% with a hit somewhere; the sample as a whole holds those more often.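 Percent growth is the endpoint: 0 to 100 indicates growth inhibition (40 means 60% inhibition), 0 means no net growth, and negative values indicate cell death.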 Values without a mark were called inactive. Activity calls are given as the source filed them. How the source made its calls: active means growth percent below 10; inactive means the rest.

Tests used:
Assay in all cases: NCI-60 one-dose screen, 48 h (100 = growth as untreated, 0 = no growth, -100 = all killed)
Details in all cases: 10 µM unless noted
NCI-H23 lung = tested on: NCI-H23 lung
NCI-H226 lung = tested on: NCI-H226 lung
NCI-H322M lung = tested on: NCI-H322M lung
HOP-62 NSCLC = tested on: HOP-62 NSCLC
NCI-H460 lung = tested on: NCI-H460 lung
HOP-92 NSCLC = tested on: HOP-92 NSCLC
NCI-H522 lung = tested on: NCI-H522 lung
A549/ATCC NSCLC = tested on: A549/ATCC NSCLC
786-0 renal = tested on: 786-0 renal
COLO 205 colon = tested on: COLO 205 colon

SMILES | growth (NCI-H23 lung) | growth (NCI-H226 lung) | growth (NCI-H322M lung) | growth (HOP-62 NSCLC) | growth (NCI-H460 lung) | growth (HOP-92 NSCLC) | growth (NCI-H522 lung) | growth (A549/ATCC NSCLC) | growth (786-0 renal) | growth (COLO 205 colon)
COC(=O)C(C)NC1=C(Cl)C(=O)C(NC(C)C(=O)OC)=C(Cl)C1=O (stereo not given) | 101% | 100% | 101% | 98.7% | 95.9% | 101% | 78.2% | 98.9% | 105% | 99.5%
CCCCNCCC(O)c1cc2ccc(C(F)(F)F)cc2c2cc(C(F)(F)F)ccc12 (stereo not given) | -75.3% (active) | -70.7% (active) | -37.6% (active) | -91.3% (active) | -74.5% (active) | -80.6% (active) | -83% (active) | -87.5% (active) | -85.3% (active) | -88.6% (active)
CCCCCc1c(C)[nH]c(/C=C2\N=C(c3ccc[nH]3)C=C2CC)c1C | -81% (active) | -92.3% (active) | -90.2% (active) | -72.2% (active) | -73.3% (active) | -91.8% (active) | -88.8% (active) | -86.4% (active) | -93.6% (active) | -87.7% (active)
COc1cc2nccc(Oc3ccc(NC(=O)C4(C(=O)Nc5ccc(F)cc5)CC4)cc3)c2cc1Oc1ccc(N)cn1 | 49.3% | 36.5% | 49.4% | 51.2% | 31% | -11.5% (active) | 51.3% | 22.7% | 39.1% | 8.91% (active)
CCN(C)CCCOc1ccc(/C(=C(\C)Cc2cccc(OC)c2)c2ccc(OC(C)=O)cc2)cc1 | 93.9% | 86.2% | 98.5% | 97% | 105% | 99.2% | 94.3% | 104% | 101% | 107%
O=C(O)/C=C(\c1nc2ccc([N+](=O)[O-])cc2[nH]1)c1cc(Cl)ccc1O | 4.9% (active) | 34.4% | 33.6% | 42.8% | 14.4% | 8.34% (active) | 2.47% (active) | 27% | 44% | 27.5%
NC(N)=N/N=C\c1ccc(OCc2ccccc2)cc1 | 84% | 46.4% | 93.4% | 62.8% | 96.4% | 40.2% | 77.3% | 82.8% | 81.7% | -62.8% (active)
O=C1/C(=C\c2cccn2Cc2ccc(Cl)cc2)c2ccccc2N1c1c(Cl)cccc1Cl | 86.3% | 59.3% | 68.6% | 98.6% | 94% | 74.8% | 76.6% | 67.2% | 81.7% | 93.6%
CC(C)NCCCCCNc1cc(O)cc2cccnc12 | 45.7% | 92.1% | 56.9% | 71.5% | 105% | -8.76% (active) | 86.5% | 123% | 70.1% | -36.3% (active)
Nc1nonc1-c1nc2ccccc2n1Cc1ccc(F)cc1 | 70.6% | 69.3% | 69.8% | 56.7% | 49.3% | 65% | 4.81% (active) | 39.1% | 76.4% | 42.8%
COc1ccc(NC(=O)c2ccc(C(F)(F)F)nc2Nc2ccc(Cl)cc2C)cc1Cl | 3.83% (active) | 26.7% | 45.8% | 32.4% | 7.62% (active) | -8.93% (active) | 18.9% | 14.2% | 17% | -14.5% (active)
CCN(CC)c1ccc2nc3c4ccccc4c(=O)cc-3n(-c3ccccc3)c2c1 | -3.45% (active) | 5.4% (active) | -23.5% (active) | 9.84% (active) | -41.5% (active) | -7.83% (active) | -8.95% (active) | 11.6% | 4.36% (active) | -55.1% (active)
CN1CCN(Cc2ccc(NC(=O)c3cccc(C#Cc4cnc(N)c5ncccc45)c3F)cc2C(F)(F)F)CC1 | 61.4% | 19.3% | 46.7% | 49.4% | -71.8% (active) | 26.5% | -9.1% (active) | 38.2% | -88.2% (active) | 42.5%
CN(C)CCOc1nc2c3ccncc3cc(-c3cccc(Cl)c3)c2c2cnccc12 | 29.7% | 35% | 44.1% | 43.5% | 10.5% | 56.2% | 31.9% | 16.4% | 33.4% | 13.8%
O=C(O)C1[S][Sb]([CH](C(=O)O)[CH](C(=O)O)[Sb]2[S]C(C(=O)O)C(C(=O)O)[S]2)[S]C1C(=O)O (stereo not given) | 104% | 105% | 95.8% | 123% | 84.6% | 91.6% | 42.4% | 89.2% | 93.7% | 114%
CCOC(C)(c1ccc(Cl)cc1)C1CCNCC1 (stereo not given) | 101% | 116% | 105% | 93.3% | 70.3% | 85.2% | 107% | 67.9% | 91.9% | 118%
COc1ccc(C2CC(c3ccc(Nc4ccnc5cc(Cl)ccc45)cc3)=NN2c2ccccc2)cc1 (stereo not given) | 97.7% | 102% | 100% | 106% | 85.6% | 68.5% | 90.6% | 85.8% | 100% | 86.5%
COc1cc(C)cc2oc3oc(=O)c(-c4csc(-c5cc6ccccc6oc5=O)n4)cc3c(=O)c12 | 101% | 102% | 105% | 103% | 106% | 105% | 103% | 114% | 106% | 119%
CCOCC(O)(c1ccc(Cl)cc1)c1ccc(Cl)cc1 | 95.1% | 113% | 93.9% | 115% | 107% | 107% | 89.4% | 83.2% | 104% | 111%
C#CC[C@@H]1C[C@]2(C)[C@H]3CC[C@@H]4[C@H]5C(C(=C)C)CC[C@]5(C(=O)NCCCN5CCN(CCCN)CC5)CC[C@@]4(C)[C@]3(C)CC[C@H]2C(C)(C)[C@H]1OC(C)=O (stereo not given in full) | 3.21% (active) | 87.4% | -81.2% (active) | -59.7% (active) | -77% (active) | -78.3% (active) | 4.62% (active) | -61.9% (active) | -97.5% (active) | -68.3% (active)
c1ccc(C(CC2=NCCCN2)c2ccccc2)cc1 | 99.6% | 98% | 99.7% | 94.1% | 102% | 82.6% | 90.9% | 91.7% | 107% | 102%
Cc1ccc(NC(=O)c2nc(S(C)=O)oc2-c2ccc(F)cc2)cc1Nc1nccc(-c2cccnc2)n1 (stereo not given) | 50% | 51.7% | 103% | 58.2% | 61.5% | 96.2% | 7.97% (active) | 95.4% | 54.6% | 54%
O=C(C=P(c1ccccc1)(c1ccccc1)c1ccccc1)CCl | -23.2% (active) | -70.7% (active) | 10.3% | 13.9% | -11.9% (active) | -51.7% (active) | -77.7% (active) | 23.1% | -75.8% (active) | -53.9% (active)
Clc1ncnc2scc(C3COc4ccccc4O3)c12 (stereo not given) | 95.9% | 75.3% | 98.6% | 105% | 106% | 78.9% | 53.6% | 95.5% | 104% | 100%
Cc1ccc2nc(CN(CCN(Cc3nc4ccc(C)cc4[nH]3)Cc3nc4ccc(C)cc4[nH]3)Cc3nc4ccc(C)cc4[nH]3)[nH]c2c1 | -57.3% (active) | -97.1% (active) | -95.7% (active) | -93.3% (active) | -94.8% (active) | -80.7% (active) | -86.4% (active) | -89.1% (active) | -97.3% (active) | -93.4% (active)
CCc1ccc(-c2ccc(NC3CCCCCC3)nn2)cc1S(N)(=O)=O | 106% | 104% | 110% | 120% | 104% | 94.2% | 87.7% | 98.2% | 103% | 115%
Cc1cc(C)c(C#N)c(SCC(=O)c2sc3c(C#N)c(C)cc(C)[n+]3c2[O-])n1 | 39.4% | 46.3% | 29% | 17% | 6.25% (active) | 51.8% | -31.1% (active) | 19.9% | 30.6% | 5.03% (active)
